# Measured values: the supplement of paper PMC8728848
# About 410 targets per protein were measured; listed, in parts, are those with the strongest signals and a random draw of the rest.
# Columns and labels:
# Assay in all cases: glycan array binding signal (z-score within array); higher = stronger binding
# Settings in all cases: glycan notation: IUPAC condensed, linker removed
# [1] = target: Gal(b1-4)GlcNAc(b1-3)Gal(b1-4)GlcNAc(b1-3)GalNAc
# In short: (§1)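 Glycan array data came from 3228 arrays in the Consortium for Functional Glycomics database, and only arrays with an available protein sequence were kept. Glycan names were put into IUPAC-condensed notation, and columns mapping to the same glycan were averaged. The binding signal is a within-array Z-score, averaged across arrays of one protein sequence run at different concentrations or buffers and across linkers. A negative Z-score can be read as non-binding.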
# [2] = target: Gal(b1-4)GlcNAc(b1-3)Gal(b1-4)GlcNAc(b1-3)[Gal(b1-4)GlcNAc(b1-3)Gal(b1-4)GlcNAc(b1-6)]GalNAc
# In short: as §1
# [3] = target: Gal(b1-4)GlcNAc(b1-6)GalNAc
# In short: as §1
# [4] = target: Gal6S(b1-4)Glc6S
# In short: as §1
# [5] = target: GalNAc(b1-3)Gal
# In short: as §1
# [6] = target: GalNAc3S(b1-4)GlcNAc
# In short: as §1
# [7] = target: GlcA(b1-3)GlcNAc
# In short: as §1
# [8] = target: GlcNAc(a1-4)Gal(b1-4)GlcNAc(b1-3)Gal(b1-4)GlcNAc
# In short: as §1
# [9] = target: GlcNAc(a1-4)Gal(b1-4)GlcNAc(b1-3)Gal(b1-4)GlcNAc(b1-3)Gal(b1-4)GlcNAc
# In short: as §1
# [10] = target: GlcNAc(b1-3)Gal(b1-4)GlcNAc(b1-3)Gal(b1-4)GlcNAc
# In short: as §1
# [11] = target: GlcNAc(b1-3)Gal(b1-4)GlcNAc(b1-3)Gal(b1-4)GlcNAc(b1-3)Gal(b1-4)GlcNAc(b1-2)Man(a1-3)[GlcNAc(b1-3)Gal(b1-4)GlcNAc(b1-3)Gal(b1-4)GlcNAc(b1-3)Gal(b1-4)GlcNAc(b1-2)Man(a1-6)]Man(b1-4)GlcNAc(b1-4)[Fuc(a1-6)]GlcNAc
# In short: as §1
# [12] = target: GlcNAc(b1-3)[GlcNAc(b1-6)]Gal(b1-4)GlcNAc
# In short: as §1
# [13] = target: Neu5Ac(a2-3)Gal
# In short: as §1
# [14] = target: Neu5Ac(a2-3)Gal(b1-3)GalNAc6S
# In short: as §1
# [15] = target: Neu5Ac(a2-3)Gal(b1-4)GlcNAc(b1-3)Gal(b1-4)[Fuc(a1-3)]GlcNAc
# In short: as §1
# [16] = target: Neu5Ac(a2-3)Gal(b1-4)[Fuc(a1-3)]GlcNAc(b1-3)GalNAc
# In short: as §1
# [17] = target: Neu5Ac(a2-3)Gal(b1-4)[Fuc(a1-3)]GlcNAc(b1-6)[Gal(b1-3)]GalNAc
# In short: as §1
# [18] = target: Neu5Ac(a2-6)Gal(b1-4)GlcNAc(b1-2)Man
# In short: as §1
# [19] = target: Neu5Ac(a2-6)Gal(b1-4)GlcNAc(b1-2)Man(a1-3)Man(b1-4)GlcNAc(b1-4)GlcNAc
# In short: as §1
# [20] = target: Neu5Ac(a2-6)Gal(b1-4)GlcNAc(b1-2)Man(a1-3)[Gal(b1-4)GlcNAc(b1-2)Man(a1-6)]Man(b1-4)GlcNAc(b1-4)GlcNAc
# In short: as §1
# [21] = target: Neu5Ac(a2-6)Gal(b1-4)GlcNAc(b1-2)Man(a1-6)[Man(a1-3)]Man(b1-4)GlcNAc(b1-4)GlcNAc
# In short: as §1
# [22] = target: Neu5Ac(a2-6)Gal(b1-4)GlcNAc(b1-2)[Neu5Ac(a2-6)Gal(b1-4)GlcNAc(b1-4)]Man(a1-3)[GlcNAc(b1-4)][Neu5Ac(a2-6)Gal(b1-4)GlcNAc(b1-2)[Neu5Ac(a2-6)Gal(b1-4)GlcNAc(b1-6)]Man(a1-6)]Man(b1-4)GlcNAc(b1-4)GlcNAc
# In short: as §1
# [23] = target: Neu5Ac(a2-6)Gal(b1-4)GlcNAc(b1-3)Gal(b1-4)GlcNAc(b1-2)Man(a1-3)[Neu5Ac(a2-6)Gal(b1-4)GlcNAc(b1-3)Gal(b1-4)GlcNAc(b1-2)Man(a1-6)]GalNAc
# In short: as §1
# [24] = target: Neu5Ac(a2-6)Gal(b1-4)GlcNAc(b1-6)[Gal(b1-3)GlcNAc(b1-3)]Gal(b1-4)Glc
# In short: as §1
# [25] = target: Neu5Ac(a2-6)GalNAc
# In short: as §1
# [26] = target: Neu5Ac(a2-6)GalNAc(b1-4)GlcNAc6S
# In short: as §1
# [27] = target: Neu5Ac(a2-8)Neu5Ac(a2-8)Neu5Ac(a2-3)[GalNAc(b1-4)]Gal(b1-4)Glc
# In short: as §1
# [28] = target: Neu5Gc(a2-8)Neu5Ac(a2-3)Gal(b1-4)GlcNAc
# In short: as §1
binder,measurement,setting,value
SP16664D-bth-476-27-476 (Bacteroides thetaiotaomicron) (protein) DDLEVGKNIDESAYSGIYENNAYLRDGKSNLVSKVVELHGETYATTVKMGLSKTPNTATSAKVKIDAAYLETYNKAHNTDFALYPQDLVTFANEGILTVNANTKSAEVEMTIRAGEGLQEDKTYAIPVAISDQSSDITIKDEDAKHCIYLVKDMRNAGDAYKGEGVMQGYLFFEVNDVNPLNTLSFQLENGKLLWDVVVLFAANINYDAEAGRPRVQCNPNVQYLLDNNETLLQPLRRRGVKVLLGLLGNHDITGLAQLSEQGAKDFAREVAQYCKAYNLDGVNYDDEYSNSPDLSNPSLTNPSTAAAARLCYETKQAMPDKLVTVFDWGQMYGVATVDGVDAKEWIDIVVANYGSAAYPIGQMTKKQCSGISMEFNLGGGGSLSASKAQSMIDGGYGWFMGFAPSPAKYGSVFSRLQGGGEVLYGSNVAAPTIFYKKNDPTPYKYPDDL,glycan array binding signal (z-score),[1],-0.091
same,glycan array binding signal (z-score),[2],-0.045
same,glycan array binding signal (z-score),[3],-0.123
same,glycan array binding signal (z-score),[4],0.344
same,glycan array binding signal (z-score),[5],-0.159
same,glycan array binding signal (z-score),[6],-0.345
same,glycan array binding signal (z-score),[7],-0.153
same,glycan array binding signal (z-score),[8],-0.259
same,glycan array binding signal (z-score),[9],-0.185
same,glycan array binding signal (z-score),[10],0.054
same,glycan array binding signal (z-score),[11],-0.18
same,glycan array binding signal (z-score),[12],-0.212
same,glycan array binding signal (z-score),[13],-0.156
same,glycan array binding signal (z-score),[14],-0.227
same,glycan array binding signal (z-score),[15],0.058
same,glycan array binding signal (z-score),[16],0.765
same,glycan array binding signal (z-score),[17],9.86
same,glycan array binding signal (z-score),[18],-0.235
same,glycan array binding signal (z-score),[19],-0.117
same,glycan array binding signal (z-score),[20],2.55
same,glycan array binding signal (z-score),[21],3.75
same,glycan array binding signal (z-score),[22],2.38
same,glycan array binding signal (z-score),[23],1.28
same,glycan array binding signal (z-score),[24],-0.349
same,glycan array binding signal (z-score),[25],-0.006
same,glycan array binding signal (z-score),[26],-0.065
same,glycan array binding signal (z-score),[27],2.53
same,glycan array binding signal (z-score),[28],-0.114
